This passage reports activation results from PubChem BioAssay AID1671463 (Sanford-Burnham Center for Chemical Genomics, 2021).

The campaign covered roughly 370,000 compounds. About 520 (0.14%) were called active. The sample holds actives, similar compounds and a random draw of the others, so the mix is not that of the screen. Rule as the data show it: active = activation above about 40%; inactive = the rest.

The target in the test is Atrial natriuretic peptide receptor 1 (Homo sapiens) (UniProt P16066). Put plainly: GC-A stimulated cGMP production enhancers – HEK293 GC-A cells, cGMP TR-FRET, EC30 ANP, primary screen (AID 1671463). Conditions: at 10 µM, hits give high values, 0% at EC30 ANP, 100% saturating ANP. In general terms: TR-FRET usually uses a lanthanide donor and a delayed reading to cut background.
Atrial natriuretic peptide receptor 1 (Homo sapiens), sequence (P16066 whole entry, looked up): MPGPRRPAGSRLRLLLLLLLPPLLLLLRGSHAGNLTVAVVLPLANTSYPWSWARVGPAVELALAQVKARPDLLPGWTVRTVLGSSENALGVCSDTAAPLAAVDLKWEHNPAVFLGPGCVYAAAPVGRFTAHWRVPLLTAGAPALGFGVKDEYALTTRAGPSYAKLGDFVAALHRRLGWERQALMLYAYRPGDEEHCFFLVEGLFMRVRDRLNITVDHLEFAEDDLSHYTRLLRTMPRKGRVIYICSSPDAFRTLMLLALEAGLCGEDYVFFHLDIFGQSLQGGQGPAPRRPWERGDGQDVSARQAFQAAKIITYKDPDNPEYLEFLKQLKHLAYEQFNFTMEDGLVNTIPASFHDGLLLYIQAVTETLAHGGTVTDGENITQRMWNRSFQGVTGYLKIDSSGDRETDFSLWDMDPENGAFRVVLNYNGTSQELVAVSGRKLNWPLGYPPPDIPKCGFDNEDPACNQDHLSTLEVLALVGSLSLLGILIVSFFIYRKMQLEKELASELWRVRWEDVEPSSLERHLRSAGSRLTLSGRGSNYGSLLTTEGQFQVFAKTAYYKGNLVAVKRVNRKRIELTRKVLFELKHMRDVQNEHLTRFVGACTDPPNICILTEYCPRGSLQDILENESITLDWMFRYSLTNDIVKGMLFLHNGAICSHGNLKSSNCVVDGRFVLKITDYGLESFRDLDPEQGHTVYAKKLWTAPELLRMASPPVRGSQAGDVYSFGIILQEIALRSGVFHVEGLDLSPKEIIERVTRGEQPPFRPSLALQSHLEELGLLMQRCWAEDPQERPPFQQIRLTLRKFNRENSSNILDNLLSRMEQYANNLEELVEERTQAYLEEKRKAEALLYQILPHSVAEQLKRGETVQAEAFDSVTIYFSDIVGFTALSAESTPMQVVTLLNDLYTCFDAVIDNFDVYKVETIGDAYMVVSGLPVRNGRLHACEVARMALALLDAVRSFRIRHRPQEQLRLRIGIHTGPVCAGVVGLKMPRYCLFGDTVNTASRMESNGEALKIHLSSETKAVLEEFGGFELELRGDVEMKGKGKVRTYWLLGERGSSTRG
Regarding `Cc1ccn(-c2cccc(-n3ccc(C)n3)n2)n1`, the activation was 5.87% (inactive).

For `CCC(=O)Nc1ccc(Nc2nc(Cl)nc(Nc3ccc(NC(=O)CC)cc3)n2)cc1`, the activation was 41.8% (active).

With `COc1ccc2cc(C(=O)O)n(CC(=O)c3ccccc3)c2c1`, the activation was -0.02% (inactive).

`CC(NC(=O)COc1ccc(-c2ccccc2)cc1)C1CCCO1` (stereo unspecified): the activation is 3.26% (inactive).

On to `Nc1c(N(CCO)C(=O)C2CCCCC2)c(=O)[nH]c(=O)n1Cc1ccccc1`, for which the activation is -4.4% (inactive).

`Cc1ccc(C(c2nnnn2CS(=O)(=O)c2ccc(C)cc2)N2CCC(C)CC2)cc1` (stereo unspecified): the activation is -0.04% (inactive).

Regarding `COc1ccc(NC(=O)CN(C)C(=O)Cc2coc3cc(C)c(C)cc23)cc1`, the activation was 0.74% (inactive).

`Cc1nc(-c2ccc(Cl)cc2)sc1C1(C)CC(c2ccccc2F)=NO1` (stereo unspecified): the activation is 2.63% (inactive).

As for `CC1CCN(CCCNC(=O)CN2C(=O)CSc3ccc(S(=O)(=O)N4CCCCC4)cc32)CC1`, the activation was 3.44% (inactive).

For `Cc1nc(CNc2ncnc3ccc(-c4ccc5c(c4)OCO5)cc23)cs1`, the activation is 5.54% (inactive).

In the case of `O=C(NCCc1ccco1)c1nn(Cc2ccccc2)c(=O)c2ccccc12`, the activation was 41.3% (active).

For the compound `COc1ccc(CCNC(=O)c2ccc(NC(=O)CC3SC(N4CCCCC4)=NC3=O)cc2)cc1OC` (stereo unspecified), the activation is -0.61% (inactive).

Take `COc1ccc(NC(=S)SC)cc1OC`: the activation was 1.77% (inactive).

On to `O=C1CCC(=O)N1CCOP1(=O)COc2ccccc2OC1`, for which the activation is 1.8% (inactive).

On to `CCCc1nn(C)c2c(=O)[nH]c(-c3cc(S(N)(=O)=O)ccc3OCC)nc12`, for which the activation is 53.2% (active).

Regarding `O=C(Oc1ccc2c(c1)CCC2)N1CCOCC1`, the activation was 4.74% (inactive).

As to `O=C(OCC(=O)N1CCCC1)c1ccc(Cl)nc1`, the activation was -0.33% (inactive).

Turning to `CC(C)c1cc(C(=O)O)on1`, the activation is -0.6% (inactive).

Consider `COc1ccc(C2CC(c3cccc(OC)c3)=NN2c2ccc(S(N)(=O)=O)cc2)cc1` (stereo unspecified), for which the activation was 6.44% (inactive).

In the case of `CCc1c(-c2ccccc2OC)ncn1CCc1ccccc1OC`, the activation was -8.39% (inactive).

As for `CC(C)C[C@H](NC(=O)[C@@H]1O[C@H]1C(=O)O)C(=O)NCCCCN=C(N)N`, the activation was 2.77% (inactive).

Turning to `Cc1cc(C)c(C#N)c(SCS(=O)c2ccc(C(C)(C)C)cc2)n1` (stereo unspecified), the activation is 4.18% (inactive).

On to `COc1cc(/C=C2/C(=O)ON=C2C)ccc1OCc1ccccc1F`, for which the activation is 51.8% (active).

As to `CN1CCC(=NNC(=O)CN(c2cccc(Cl)c2)S(C)(=O)=O)CC1`, the activation is 0.89% (inactive).

Turning to `Cn1nc(C(F)(F)F)cc1-c1ccc(/C=C(\C#N)C(=O)c2cccc(C(F)(F)F)c2)s1`, the activation is 25.6% (inactive).

On to `CC(=O)c1ccc(S(=O)(=O)NC2CC(=O)N(c3ccc4c(c3)OCCO4)C2)cc1` (stereo unspecified), for which the activation is 4.47% (inactive).
